Source: PubChem BioAssay (The Scripps Research Institute Molecular Screening Center)
SMARCA2 act = SMARCA2 function activation, primary screen; activation, % at 9.1 µM; 370,000 compounds, 1% hits; MG213 cells, MMTV-luciferase reporter, dexamethasone, overnight; AID 652017; in the data active = activation above about 7.8%;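 note: 0% = vehicle wells and 100% = reference activator wells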
hcDAF-12 act = H. contortus DAF-12 activation, primary screen | activation, % at 6.8 µM | AID 652067 | HEK293 hcDAF-12 lit1-tk-luc reporter, luminescence; 0% DMSO, 100% Δ7-dafachronic acid | 370,000 compounds, 1.4% hits;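 active = activation above the mean of all tested compounds plus 3 SD, cut at about 5.5% in these data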;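 note: 100% = response to 3 µM Δ7-dafachronic acid high control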
DAX1 inh-1 = inhibits human nuclear receptor DAX1; P51843; HEK293 Gal4-DAX1 luciferase reporter, luminescence; inhibition, % at 6.75 µM; 340,000 compounds, 0.99% hits;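 active = inhibition above the mean over all tested compounds plus 3 SD, cut at about 4.2% in these data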;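 note: 0% = DAX1-transfected cells with DMSO and 100% = empty-vector control cells with DMSO; inhibition shows as a rise in luminescence from relieved DAX1 repression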
Target sequence (P51843 207-470 limits assumed): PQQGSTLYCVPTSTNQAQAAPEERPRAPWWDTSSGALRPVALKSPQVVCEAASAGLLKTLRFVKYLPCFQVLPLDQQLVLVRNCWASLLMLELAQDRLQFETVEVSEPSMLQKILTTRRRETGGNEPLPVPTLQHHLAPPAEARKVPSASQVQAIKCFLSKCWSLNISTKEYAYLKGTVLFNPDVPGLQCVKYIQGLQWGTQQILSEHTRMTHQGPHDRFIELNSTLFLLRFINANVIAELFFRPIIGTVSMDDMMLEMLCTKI
ssDAF12 agonist = S. stercoralis DAF-12 activation, primary screen; HEK293 ssDAF-12/GRIP1 lit1-tk-luc reporter, luminescence; % of 3 µM dafachronic acid response; activation, % at 6.8 µM; 370,000 compounds, 1% hits; AID 652126;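 active = activation above the mean over all tested compounds plus 3 SD, cut at about 0.9% in these data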;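 note: 0% = DMSO-only wells and 100% = 3 µM delta7-dafachronic acid wells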
hgDAF-12 ag = hgDAF-12 agonism, primary luciferase screen; HEK293 GAL4-hgDAF12 UAS-luciferase reporter, agonist luminescence; normalized to butyrate control; activation, % at 6.8 µM; 370,000 compounds, 1.8% hits; AID 687014;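 active = activation above a cutoff set at the mean of all screened compounds plus 3 SD, cut at about 10% in these data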;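 note: 0% = DMSO wells and 100% = sodium butyrate wells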
DAX1 inh-2 = blocks DAX1 repression of SF-1 activated StAR promoter | HEK293T StAR-luciferase reporter, SF-1/DAX-1 repression relief | inhibition, % at 6.8 µM | 370,000 compounds, 1.1% hits | AID 652010;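 active = inhibition above the mean over all tested compounds plus 3 SD, cut at about 3.6% in these data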;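 note: 0% = DAX-1 cells with DMSO and 100% = cells lacking DAX-1 with DMSO; higher inhibition means more luminescence from relief of DAX-1 repression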
SMARCA2 conf = SMARCA2 activation, confirmation screen; shares compounds with SMARCA2 act; AID 652260; MG213 cells, MMTV-luciferase with dexamethasone, luminescence, overnight; MG213 cells expressing E1A, Rb sequestered; DMSO wells 0%, reference activator 100%; 3,500 compounds, 30% hits; activation, % at 9.1 µM;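 active = activation above its plate's cutoff, the mean activation of tested wells plus 3 SD, cut at about 7.9% in these data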
GAL4-VP16 Luc = GAL4-VP16 reporter activation counter-screen | shares compounds with SMARCA2 act | HEK293 GAL4-VP16 pG5luc reporter, luciferase luminescence; scaled: DMSO wells 0%, SAHA wells 100% | activation, % at 9.1 µM | 3,500 compounds, 41% hits | AID 686939;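 active = activation above the solvent-only control well mean plus 3 SD, averaged across control plates, cut at about 5.2% in these data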
* hit, by the source's call; / = no result given. A selection: hits, their analogues and other compounds. The true share with any hit is near 4.8%.

SMILES	SMARCA2 act	hcDAF-12 act	DAX1 inh-1	ssDAF12 agonist	hgDAF-12 ag	DAX1 inh-2	SMARCA2 conf	GAL4-VP16 Luc
CCOc1ccc(OCc2ccc(C(=O)N3CCc4ccccc4C3)o2)cc1	13.4*	0.8	-1.6	-1.6	2.4	0.1	5.9	4.2
COc1ccc(NC(=O)c2sccc2C)cn1	14.1*	0.7	0.0	-0.5	4.3	2.8	3.0	1.8
COC(=O)c1scc(C)c1NC(=O)Cc1ccccc1	-2.4	-0.8	0.3	-1.1	1.5	-0.6	/	/
COc1ccccc1CNC(=O)Cc1ccccc1	9.5*	0.2	1.6	-0.5	8.7	0.5	2.5	4.8
COc1ccc(C(=O)Cn2nnc(-c3ccccc3F)n2)cc1	1.2	-2.0	1.5	-1.2	1.5	0.5	/	/
CCOc1ccc(Nc2nc(N)c([N+](=O)[O-])c(N3CCN(CC)CC3)n2)cc1	12.1*	-1.1	1.1	-1.2	-2.3	-0.1	0.7	2.2
CC(O)CN=c1cc(-c2ccccc2)oc2ccc(Cl)cc12 (configuration not stated)	8.4*	4.2	0.3	-0.6	11.1*	1.2	18.1*	12.8*
COC[C@H]1CCCN1c1cccc2c1S(=O)(=O)N(C1CC1)CCCO2	-2.1	-2.4	/	-0.8	-0.5	-0.9	/	/
COc1cc2c[n+](C)c3c4ccccc4ccc3c2cc1OC	11.1*	-1.2	-1.0	-1.4	3.0	-0.5	42.4*	1.1
CCOC(=O)C(Nc1ccc2ccccc2c1)C(=O)OCC	8.3*	5.7*	-0.1	0.3	5.5	0.3	7.9*	1.7
OCC1OC(n2cnc3c(NCCc4ccccc4)ncnc32)C(O)C1O (configuration not stated)	10.8*	-1.3	0.6	-0.5	12.7*	2.2	5.5	7.8*
O=C(CCc1ccccc1)N[C@H]1[C@@H](OC(=O)c2ccc([N+](=O)[O-])cc2)CCC[C@]12C(=O)N(Cc1ccccc1)c1ccccc12	-1.9	-0.8	/	-1.2	2.2	0.6	/	/
FC(F)(F)c1cccc(-c2noc(CN3CCOCC3)n2)c1	-0.5	-2.6	2.5	-0.3	-0.3	-0.3	/	/
Cc1ccc(NC(=O)Cc2noc3ccccc23)nc1	9.3*	-1.1	-0.8	-1.4	4.0	0.8	7.5	2.5
CCOC(=O)[C@@]12CN(C(=O)OC(C)(C)C)CC=C1N(Cc1ccc(OC)cc1)C(=O)[C@H]2CC(=O)NCc1cccc(C(F)(F)F)c1	-3.9	-1.2	/	-1.3	-4.0	0.1	/	/
O=C(Cn1c(=O)c2cccn2c2cccnc21)NCCCN1CCN(c2ccccc2)CC1	/	-1.1	/	-0.8	-0.3	/	/	/
C=CS(=O)(=O)N[C@@H](CSSC[C@H](NS(=O)(=O)C=C)C(=O)OC)C(=O)OC	-1.4	-2.6	/	-1.5	2.0	0.0	/	/
Cc1ccc(/C=C/C(=O)Nc2nccs2)o1	10.8*	1.7	2.6	-1.1	6.6	2.0	8.4*	10.5*
COCCCNC(=S)Nc1cc(C)c(C)cc1C	8.6*	-0.4	-0.3	-1.0	-1.2	0.4	5.1	0.9
Cc1nnc(SCC(=O)NC(=O)Nc2ccc3c(c2)OCCO3)s1	11.0*	0.7	2.6	-1.8	1.9	0.8	3.1	-0.4
Cc1nc(Cl)sc1C(=O)Nc1ccc(F)cc1	1.3	0.0	1.2	-0.5	-0.6	0.1	/	/
Cn1cnc([N+](=O)[O-])c1S(=O)(=O)Oc1ccccc1	20.3*	0.9	-0.8	-0.7	2.8	-2.1	-13.5	6.3*
CN(C)CC(=O)N[C@@H]1C[C@@H]2O[C@@H](CO)CC[C@@H]2O[C@@H]1CCc1ccc(-c2ccc(F)cc2)cc1	-3.5	-0.7	/	-1.3	-0.6	-0.6	/	/
O=C(COc1ccc(-n2cnnn2)cc1)Nc1cccc(Cl)c1Cl	8.1*	-1.2	-1.3	-0.9	-0.4	0.1	1.0	1.2
COc1ccc(S(=O)(=O)CCC(=O)NC2CCCCC2)cc1	2.2	0.7	0.3	-0.2	-0.8	-0.6	/	/
SMILES	SMARCA2 act	hcDAF-12 act	DAX1 inh-1	ssDAF12 agonist	hgDAF-12 ag	DAX1 inh-2	SMARCA2 conf	GAL4-VP16 Luc
O=C(CNC(=O)c1ccccc1F)NCCc1ccc(Cl)cc1Cl	9.5*	-1.2	0.2	-1.3	-1.9	0.1	-1.7	2.4
CCCCNc1ccc2c(c1)OC[C@@H](Cc1ccccc1)NS2(=O)=O	-5.4	-1.0	/	-0.8	-0.1	-1.1	/	/
CCOC(=O)c1cccc(-c2cc(C(=O)OC)c3n(c2=O)CCC3)c1	1.4	-1.8	/	-1.0	-3.1	-1.2	/	/
CN1CCN(S(=O)(=O)c2ccc(NC(=O)c3ccc(Br)o3)cc2)CC1	8.2*	-0.1	0.7	-0.9	2.5	0.1	3.8	0.7
CN(C(=O)CCCN1C(=O)c2cccc3cccc(c23)C1=O)c1ccccc1	2.0	-1.3	0.5	-1.5	-1.8	0.8	/	/
O=C(Nc1ccc2[nH]ncc2c1)c1cccc(F)c1	4.2	0.0	1.9	0.4	8.0	1.1	/	/
C[C@@H]1CN(c2ccc(N3CCNC[C@@H]3C)cc2C#N)CCN1Cc1ccccc1	2.8	0.1	/	-1.6	1.5	0.1	/	/
C=CCCN1[C@@H](Cc2ccccc2)COc2ccccc2S1(=O)=O	-1.7	-0.8	/	-0.9	4.7	-1.0	/	/
O=C(O)CCCNS(=O)(=O)c1ccc(F)cc1	8.8*	-0.7	0.1	-1.1	-1.1	-0.2	4.7	-0.3
CN(C)/N=C/C=C1\CCC/C(=C/c2cccs2)C1=O	8.3*	1.4	4.4*	-0.2	12.1*	1.4	7.7	5.3*
CN1C(=O)[C@@]2(C3=C(CCCC3=O)OC3=C2C(=O)CC(C)(C)C3)c2ccccc21	-3.4	1.2	/	-0.9	0.6	0.2	/	/
N#C/C(=C\c1ccc(OC(=O)c2cccs2)cc1)c1nc2ccccc2[nH]1	12.8*	1.2	1.9	-0.5	4.8	0.2	8.5*	6.2*
OCCNCc1ccc(-c2ccccc2)cc1	8.2*	3.2	-0.5	-1.0	3.1	0.0	1.2	0.2
CCCOc1cccc(C(=O)Nc2cccc3ncccc23)c1	2.2	-2.2	-1.0	-0.9	0.0	-0.8	/	/
O=C(Nc1ccccc1C(=O)NCc1ccccc1)C1=CSCCO1	11.7*	-0.6	1.3	-1.5	-0.2	-0.1	-1.8	0.7
